Screens (PubChem)
Hits are enriched below; roughly 21% of the tested compounds scored in any of these assays.
Pf growth 48h: inhibits P. falciparum growth in the first generation, 48 h; Potency, µM (top dose mostly 28.7 µM), for the others: at the top dose activity change, negative = inhibition, actives largely listed as inhibitors; 310,000 tested, 5.9% active; P. falciparum luciferase growth in erythrocytes, 48 h; active = well fitted inhibition curve with a large enough effect; inconclusive = small, poorly fitted or top-dose-only effect, or another doubt; inactive = no such curve, though single readings can be large or run the other way; note: potency is the fitted concentration of half-maximal effect; % is set by controls: 0 for no effect and ±100 for the full control effect
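Firefly luciferase activity from engineered P. falciparum reports growth; inhibitors lower the luminescent signal. Cultures contained 2% hematocrit erythrocytes at 0.1% final parasitemia.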
CHX counter: affects cycloheximide protein synthesis inhibition readout, counter-screen; max response, %; cell reporter, cycloheximide protein synthesis inhibition counterscreen; 300,000 tested, 12% active; AID 2314; in the data active = max response mostly above about 13%, no sharp cut-off; inactive = mostly below about 14%; note: read at 38.3 µM for the half of the compounds with a filed dose; 0% is about no effect
Pf growth 96h: inhibits malaria parasite growth, 96 h; AID 504834; 320,000 tested, 6.9% active; P. falciparum luciferase reporter growth, 96 h; Potency, µM (doses to about 28.7 µM), for inactives: top-dose activity change, negative = inhibition, hits mostly inhibitors; active = well fitted inhibition curve with a large enough effect; inconclusive = small, poorly fitted or top-dose-only effect, or another doubt; inactive = no such curve, though single readings can be large or run the other way; note: potency is the fitted concentration of half-maximal effect; % is set by controls: 0 for no effect and ±100 for the full control effect
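Delayed-death screen, second-generation endpoint: infected erythrocytes, 2% hematocrit, 0.05% parasitemia final; 96 hours at 37 C, 5% CO2; luciferase detection reagent; luminescence decrease equals reduced growth.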
SARS PLP yeast: SARS-CoV PLP inhibition in yeast | 330,000 tested, 0.19% active | S. cerevisiae expressing SARS-CoV PLpro, growth rescue | Potency, µM (doses to about 32.9 µM), for the others: at the top dose activity, positive = growth rescue, usual class: activators; note: potency is the fitted concentration of half-maximal effect; 0% is about no effect; nearly all actives have a fitted effect of over 55% in size
Shiga inhibitor: Shiga toxin inhibition. Vero cells, Shiga toxin protein synthesis inhibition reporter. inhibition, % at 38.7 µM. 290,000 tested, 9.2% active. AID 2315; in the data active = inhibition mostly above about 28%, no sharp cut-off; inactive = mostly below about 43%; note: 0% is about no effect
NS1 inh: influenza NS1 inhibition; Potency, µM (series often up to 46.1 µM), for inactives: at the highest dose activity, positive = more growth; AID 2326; 270,000 tested, 0.4% active; note: potency is the fitted concentration of half-maximal effect; actives are rising curves; nearly all actives have a fitted effect of over 50% in size
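Read-out: OD600 growth recovery of NS1-expressing budding yeast. Cells grown overnight at 30C in -URA glucose medium, washed, resuspended and diluted 1:100 in 2% galactose assay medium, pH 6.0. Same strain lacking NS1 served as positive control.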
The depositor's hits bear a star; ? = inconclusive; / = no result shown; [ ] = another dose, or the depositor's remark. Unless noted, calls come from the whole dose curve.

SMILES	Pf growth 48h	CHX counter	Pf growth 96h	SARS PLP yeast	Shiga inhibitor	NS1 inh
O=C(CCn1cnc2ccccc2c1=O)Nc1ccc2c(c1)OCCO2	40.4%	14.4*	9.6%	3.7%	73.4*	-2.9%
S=C(NCC1CC1)N/N=C/c1ccccc1Cl	?	2.7	?	-0.3%	25.7*	-5.2%
Cc1cc(C)n2nc(SCc3cc(=O)n4c(C)cccc4n3)nc2n1	/	/	/	/	/	9.1%
CN1CCN(C(=O)c2ccc3c(=O)n(CCc4ccccc4)c(=S)[nH]c3c2)CC1	/	/	/	/	/	-1.5%
Cc1ccc(S(=O)(=O)c2nc(S(=O)(=O)c3ccccc3)sc2N2CCN(CCO)CC2)cc1	?	16.5	-28.2%	4.4%	7.5	-3.4%
CCC(=O)N/N=C/c1ccc(-c2ccc([N+](=O)[O-])cc2)o1	-2.0%	8.4	10.4µM*	-1.4%	-6.7	-4.3%
COc1cccc(/C=N/n2c(=O)[nH]c3ccccc32)c1OC	64.2%	38.5*	23.7%	-2.7%	41.7*	-12.4%
Clc1ccc(-n2ncc3c(NCC4CCCO4)ncnc32)cc1 (stereo not given)	163.6%	39.9*	146.3%	-19.4%	50.0*	-68.7%
CC(C)[C@H]1CN=C2N(C[C@H](C)NC(=O)CCC3CCCCC3)[C@H](Cc3ccc(O)cc3)CN21	11.7µM*	-5.1	4.15µM*	0.0%	12.8	-31.3%
Cc1ccc(S(=O)(=O)CC(CN2CCOCC2)N2CCOCC2)cc1 (stereo not given)	-0.2%	-1.1	-17.8%	-0.7%	-5.6	-0.8%
Cc1ccsc1C(=O)OC(C)C(=O)Nc1ccc(Cl)cn1 (stereo not given)	/	/	/	-40.3%	/	/
Cc1cc(C)nc(/N=C(\N)Nc2ccc(S(=O)(=O)Nc3nccc(C)n3)cc2)n1	44.3%	-1.1	4.15µM*	0.0%	-6.8	1.2%
Cc1cc(C)cc(C(=O)NCC(=O)OCC(=O)N2CCN(S(=O)(=O)c3ccc4ccccc4c3)CC2)c1	9.7%	-0.3	-17.1%	7.0%	-8.5	?
CN(C)c1ccc(/C=C2\SC(=S)N(Nc3ncc(C(F)(F)F)cc3Cl)C2=O)cc1	36.2%	-4.0	146.6%	1.7%	-3.9	9.4%
Cc1ccc(-n2cc(CN3CCN(Cc4nccn4C)CC3)c(-c3ccc(F)cc3)n2)cc1	6.57µM*	15.0*	?	-1.0%	57.4	2.9%
COc1ccc2c(Cl)c(C(=O)N/N=C/c3ccc4c(c3)OCO4)sc2c1	0.5%	5.8	?	3.0%	7.6	1.1%
CCC(=O)n1nc(-c2cccnc2)nc1NCc1ccc(F)cc1	-12.1%	8.9	?	-3.5%	10.3	/
CCOC(=O)[C@@H]1[C@H]2COc3cc(OC)ccc3[C@H]2N2C(=O)N(c3cccc(Cl)c3)C(=O)[C@]12C	?	1.4	?	-17.9%	-3.3	21.0%
CCS(=O)(=O)N1N=C(c2cccc(NS(C)(=O)=O)c2)CC1c1ccc(C)cc1 (stereo not given)	-12.0%	27.5*	0.6%	1.1%	31.1	/
COc1ccc(C(CCN2CCCC(C)C2)c2c(OC)cc(OC)c3c(C)cc(=O)oc23)cc1 (stereo not given)	2.94µM*	-5.2	2.62µM*	1.1%	-2.1	-9.5%
O=C(CSc1nnc(COc2ccc(Br)cc2)o1)N1CCOCC1	-10.8%	-3.0	13.6%	-1.1%	-6.2	-6.6%
COc1ccc(/C=C/C(=O)Nc2cc(C)nn2-c2nc3ccccc3n2Cc2cccc([N+](=O)[O-])c2)cc1	?	5.0	9.28µM*	3.7%	17.8	5.7%
COc1ccccc1OCCNS(=O)(=O)c1ccc2oc3ccccc3c2c1	-18.4%	-0.8	10.4µM*	-21.0%	0.8	-2.1%
CCN1C(=O)[C@@H]2[C@@H](c3ccc(-c4ccc5c(c4)OCO5)c(OC)c3)N3CCC[C@@]3(C(=O)OC)[C@@H]2C1=O	?	/	?	1.4%	/	/
O=C1c2ccccc2C(Nc2ccccc2)N1c1ccc(Cl)cn1 (stereo not given)	/	70.6*	?	6.2%	169.0*	2.9%
SMILES	Pf growth 48h	CHX counter	Pf growth 96h	SARS PLP yeast	Shiga inhibitor	NS1 inh
Cc1cc(C)c(C(=O)/C=C/c2ccc(C(C)C)cc2)c(=O)[nH]1	?	-3.3	?	-8.1%	-10.0	-64.9%
O=C(N/N=C\c1ccc(OC(=O)c2cccs2)cc1)c1ccc(Cl)cc1	30.2%	-1.0	2.2%	-8.5%	15.7	-17.1%
COC(=O)c1cc(NC(=O)c2cccc([N+](=O)[O-])c2C)ccc1Cl	0.0%	4.4	3.4%	-1.6%	18.9	-3.8%
COc1ccccc1CCc1nnc(CCC(=O)N(C)Cc2cccc3ncccc23)o1	?	11.8	44.6%[1.15 µM]	-0.8%	27.5	-5.0%
N#CCSc1ccc2nc(-c3ccccc3)cn2n1	134.1%	27.6	127.4%	-23.2%	105.2*	-1.0%
Cc1ccccc1C(=O)N1CCC(C(=O)Nc2cccc(S(=O)(=O)N3CCCCC3)c2)CC1	14.7µM*	/	?	-2.0%	/	/
